# Measured values taken from PubChem BioAssay AID1347056 (Sanford-Burnham Center for Chemical Genomics, 2019).
# The whole screen tested about 360,000 compounds, of which about 3,600 (1%) were called active. The sample holds actives, similar compounds and a random draw of the others, so the mix is not that of the screen. Values without a mark were called inactive.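 How the source made its calls: active means compounds whose plate-normalised and pattern-corrected inhibition of the luciferase reporter signal at the single screening dose is 50% or more; inactive means the rest.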
# Assay: inhibitors of TROY-driven NF-kB signaling, primary screen, Q293 LMP1-TROYcd cells, NF-kB luciferase, uHTS (AID 1347056)
# Conditions: Q293 LMP1-TROYcd NF-kB luciferase reporter, 4 h; at 10 µM; hits give high values
row,SMILES,inhibition
1,CCn1cc(CN2CCCC(C(=O)c3cccc(C(F)(F)F)c3)C2)cn1 (stereo not given),10.1%
2,O=c1[nH]c2ccccc2n1C1CCN(C(c2ccnc3ccccc23)c2nnnn2Cc2ccccc2)CC1 (stereo not given),73.9% (active)
3,O=C(Nc1cccc2ccccc12)N1CCC2(CC1)OCCO2,38.5%
4,CCCCCCCCCCCCn1ccc(=N)cc1,64% (active)
5,CCCCCCN=C(CC)c1c(O)n(CCCC)c(=O)[nH]c1=O,17.9%
6,Cc1ccc(C)c(NC2=NCCCS2)c1,1.74%
7,CCN1c2nc3c(C)cccn3c(=O)c2CC2(C(=O)N(C)C(=O)N(C)C2=O)C1C (stereo not given),-6.84%
8,CN1CCC(OC(=O)c2cccc(F)c2)CC1,-37.5%
9,CC1CCC(N(C)C2CCN(C)CC2)CC1 (stereo not given),18.6%
10,CN(C)CC1Oc2ccccc2OC1(O)c1ccccc1 (stereo not given),1.73%
11,COc1ccc(-c2nn(CCC#N)cc2C(=O)O)cc1,-1.21%
12,Cc1nc2nc(C)c(CCC(=O)N3CCC4(CC3)OCCO4)c(C)n2n1,3.18%
13,CCOC(=O)C(O)(c1ccc(N)c(OC)c1)C(F)(F)F (stereo not given),7.19%
14,COc1ccc(C(=O)C2CN(C)CC2C(=O)c2ccc(OC)cc2)cc1 (stereo not given),-76.8%
15,COc1cccc(-c2nc3ccc(N4CCN(C)CC4)cc3[nH]2)c1,79.8% (active)
16,CCOC(=O)C1SC2(C(F)(F)C(F)F)CC1(O)c1c(c(OC)c3occc3c1OC)O2 (stereo not given),-1.26%
17,CC(=O)Nc1ccccc1C(=O)OCC(=O)c1cccc2ccccc12,-7.86%
18,O=c1[nH]c2ccccc2n1C1CCN(C(c2ccccc2)c2nnnn2Cc2ccccc2)CC1 (stereo not given),18.3%

row,SMILES,inhibition
1,Cc1ccc(C2CN(C)CC2C(=O)c2ccc(F)cc2)cc1 (stereo not given),57.6% (active)
2,Cn1cc(C(=O)OCC(=O)N2CCCC2)c2ccccc21,8.39%
3,Cc1ccc(OC(=O)N(C)C[C@@H]2OCc3cnnn3CCCC(=O)N([C@H](C)CO)C[C@@H]2C)cc1,0.42%
4,NCCc1c[nH]c2ccc(O)cc12,13%
5,CCOC(=O)c1c(N)n(Cc2ccccc2)c2nc3ccccc3nc12,51.6% (active)
6,CC(=O)Nc1ccc(C(=O)C(Cc2ccccc2)N(C)C)cc1 (stereo not given),0.62%
7,COc1ccc(-n2nnnc2C(c2cccc3ccccc23)N2CCC(n3c(=O)[nH]c4ccccc43)CC2)cc1 (stereo not given),27.6%
8,CCOC(=O)c1cccc(C2=C(CNC(=O)c3ccncc3)[C@H]3CC[C@@H](C2)N3Cc2ccccc2)c1,-20.1%
9,CNC(=O)Nc1ccc(C(O)(C(=O)OC)C(F)(F)F)cc1 (stereo not given),-7.62%
10,O=C(CCCn1c(=O)[nH]c2cc(Cl)ccc2c1=O)N1CCC2(CC1)OCCO2,7.33%
11,CCOC(=O)[C@]12Cc3ccccc3[C@H]1N(C1CCCCC1)C(=O)c1cc(OC)ccc12,36.6%
12,CNCC(O)c1cc(F)c(OCc2ccccc2)c(OCc2ccccc2)c1F (stereo not given),8.14%
13,CC(=O)OC1C2(CC3N4C(=O)C5(CO)SSC4(CC31O)C(=O)N5C)OC(C)C(C)(C)C2=O (stereo not given),64.8% (active)
14,COc1cc(C(c2c(O)c3ccccc3oc2=O)c2c(C)n(C)n(-c3ccccc3)c2=O)ccc1O (stereo not given),-7.22%
15,COc1cc(Cn2c(N)c(C(=O)NCc3ccco3)c3nc4ccccc4nc32)cc(OC)c1OC,13.5%
16,CC(C)c1ccc(OCC(=O)N2CCCN(C)CC2)cc1,-4.27%
17,CCC(C)(O)C(=O)OC1C(=O)OC2CC3C(C)=CC(=O)C(O)C3(C)C3C4(O)OCC23C1C(C)C4O (stereo not given),83.5% (active)
